High-throughput results (PubChem BioAssay)
In the library only some 2.3% were active in any assay of this set; here they are far more common.
CF NFkB block: blocks PAF-induced NF-kB reporter in cystic fibrosis cells; AID 588850; inhibition, % at 5 µM; KKLEB NF-kB-GFP reporter, GFP fluorescence overnight; 360,000 tested, 0.86% active;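 active means at least 50% inhibition at 5 µM, scaled per plate between neutral and stimulator controls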;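 further: PAF is a Pseudomonas aeruginosa culture filtrate used as stimulus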
TWEAK Fn14 block: TWEAK-Fn14 signaling inhibition; TWEAK-stimulated Fn14 reporter cells, luciferase luminescence, 8 h; inhibition, % at 10 µM; 360,000 tested, 2% active; AID 1159606; in the data active means inhibition above about 50%
LGR2 inh: blocks bursicon-induced cAMP signaling via Drosophila LGR2 | HEK293 LGR2, CRE-luciferase, bursicon-stimulated, 4 h | inhibition, % at 9.99 µM | 380,000 tested, 0.35% active;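 active means drop in luminescence signal, shown as inhibition above about 50% in the replicate tests, limit read from the data, passing the limit was not always enough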;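 further: agonist challenge used bursicon conditioned medium at about half maximal strength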
HIF-2a block: HIF-2a inhibition. 786-0 RCC cells HIF-2a reporter, luciferase luminescence, overnight. inhibition, % at 18.8 µM. 360,000 tested, 0.72% active;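 active means inhibition of the luminescence signal of 40% or more relative to plate controls, in a single-dose primary screen at 18.75 µM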
hiPSC survival: enhancers of human iPSC single-cell survival. survival enhancement, % at 20 µM. 360,000 tested, 0.044% active. hiPSC single-cell survival, ATPlite luminescence; 100% = ROCK inhibitor wells, 0% = DMSO; in the data active means survival enhancement above about 18%;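 further: cells exposed to compounds for 16 hours before the ATP read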
KKLEB cytotox: reduces viability of KKLEB cystic fibrosis airway cells; 360,000 tested, 0.36% active; activity change (cytotoxicity), % at 5 µM; KKLEB CF airway cells viability, ATPlite luminescence, overnight; hits give low values; cells stimulated with P. aeruginosa culture filtrate;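 active means corrected activity change at or below -50% at 5 µM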
Each line names hits and unclear results; the compound was inactive in the other large screens; ! = not confirmed by another sample.

COc1cccc(CC(=O)n2nc(N)c3cc4ccc(OC)cc4nc32)c1	none
Cc1ccc(-c2nc3cc(N)ccc3o2)cc1Br	none
COc1cc(C2CC(=O)c3c([nH]c(C(=O)OCCOC(C)C)c3C)C2)cc(OC)c1OC (stereo not drawn)	TWEAK Fn14 block 61
COc1ccc(C(O)C(CN2CCOCC2)c2ccccc2)cc1F (stereo not drawn)	TWEAK Fn14 block 74 (no result: LGR2 inh)
COCC(=O)N1C[C@H](C)[C@@H](OC)CN(C)C(=O)c2ccc(NC(=O)c3ccc(OC)cc3)cc2OC[C@H]1C	none (no result: CF NFkB block, TWEAK Fn14 block, HIF-2a block, hiPSC survival, KKLEB cytotox)
O=C1NCCc2c1[nH]c1ccccc21	none (no result: LGR2 inh)
COCCNC(=O)C[C@@H]1CC[C@H]2[C@@H](COc3ccc(NC(=O)C4CCCC4)cc3C(=O)N2C)O1	none (no result: CF NFkB block, TWEAK Fn14 block, HIF-2a block, hiPSC survival, KKLEB cytotox)
COCCNc1nc(Oc2ccc(NC(C)=O)cc2)c2sc(-c3ccccc3)cc2n1	none
COc1ccc2c3c([nH]c2c1)[C@@H](CO)N(C(C)=O)CC31CN(S(=O)(=O)c2ccccc2)C1	none (no result: CF NFkB block, TWEAK Fn14 block, HIF-2a block, hiPSC survival, KKLEB cytotox)
O=C(Nc1ccc2c(c1)OCCO2)c1[nH]c(C(F)(F)F)nc1-c1ccccc1	TWEAK Fn14 block 90.1
Fc1ccc(-c2nc3c4ccccc4ccn3c2Cc2cccc(F)c2)cc1	none (no result: CF NFkB block, TWEAK Fn14 block, HIF-2a block, hiPSC survival, KKLEB cytotox)
COc1cccc(C#Cc2ccc([C@H]3[C@@H](CO)N4C(=O)CN(C(C)=O)C[C@@H]34)cc2)c1	none (no result: CF NFkB block, TWEAK Fn14 block, HIF-2a block, hiPSC survival, KKLEB cytotox)
CCc1cc(C(=O)N2CCN(c3ncc(C(F)(F)F)cc3Cl)CC2)sc1C	TWEAK Fn14 block 56
Cc1noc(C)c1NC(=O)N(C)C[C@@H]1Oc2ccc(NC(=O)C3CC3)cc2CC(=O)N([C@H](C)CO)C[C@@H]1C	none (no result: CF NFkB block, TWEAK Fn14 block, HIF-2a block, hiPSC survival, KKLEB cytotox)
COC(=O)CS(=O)(=O)c1nnc([C@H](Cc2ccccc2)NC(=O)OC(C)(C)C)o1	CF NFkB block 66.2, HIF-2a block 45.3 (no result: LGR2 inh)
CCCc1nc(SCC(=O)Nc2nc3c(s2)CCCC3)c2ccccc2n1	hiPSC survival 21.6
O=C1/C(=C/Nc2ccc3c(c2)OCO3)CCc2ccccc21	KKLEB cytotox -53.0 (no result: LGR2 inh)
COCC(C)n1c(-c2ccc3c(c2)NC(=O)CO3)csc1=Nc1ccc(OC(F)F)cc1 (stereo not drawn)	TWEAK Fn14 block 63!
C[C@@H]1CN([C@H](C)CO)C(=O)c2cc(/C=C/c3ccccc3)cnc2O[C@H]1CN(C)C(=O)CN(C)C	none (no result: CF NFkB block, TWEAK Fn14 block, HIF-2a block, hiPSC survival, KKLEB cytotox)
Cc1oc(-c2ccccc2Cl)nc1CSCC(=O)O	none
Cc1ccsc1C(=O)OCC(=O)N(C)C1CCCCC1	TWEAK Fn14 block 63
Cc1cc(=O)oc2cc(OC(=O)c3nn(C(C)C)c(=O)c4ccccc34)ccc12	none
COc1ccc(COc2cc(-c3cccc(OC)c3)nc3ccc(NC(=O)c4ccc(OC)cc4)cc23)cc1	none
COc1cc2sc3ccc(C#CC4(O)CCCCC4)cc3c(=O)c2cc1OC	TWEAK Fn14 block 92, LGR2 inh 94
O=C(Cc1ccccc1)N[C@@H]1C=C[C@@H](CC(=O)N2CCOCC2)O[C@@H]1CO	none (no result: CF NFkB block, TWEAK Fn14 block, HIF-2a block, hiPSC survival, KKLEB cytotox)
COc1ccc(S(=O)(=O)N(C)C[C@@H]2Oc3ccc(NC(=O)c4ccncc4)cc3CC(=O)N([C@@H](C)CO)C[C@@H]2C)cc1	none (no result: CF NFkB block, TWEAK Fn14 block, HIF-2a block, hiPSC survival, KKLEB cytotox)
COCC(=O)N1C[C@H](C)[C@@H](OC)CN(C)C(=O)c2cc(NC(=O)C3CCC3)ccc2OC[C@H]1C	none (no result: CF NFkB block, TWEAK Fn14 block, HIF-2a block, hiPSC survival, KKLEB cytotox)
Cc1ccccc1C(=O)Nc1ccc2c(c1)OCCO2	TWEAK Fn14 block 57.8, LGR2 inh inconclusive
C=CC[n+]1c(-c2ccc(C)cc2)csc1Nc1ccc(NC(C)=O)cc1	TWEAK Fn14 block 51, HIF-2a block 90
COc1ccc(S(=O)(=O)N(CCCN2CCOCC2)Cc2cccc3ccccc23)cc1	TWEAK Fn14 block 92 (no result: LGR2 inh)
Cc1ccc(C(=O)Nc2nc(-c3ccco3)c(-c3ccco3)s2)o1	TWEAK Fn14 block 82.6
Cc1ccc(S(=O)(=O)N2CCCCC2)cc1NCC(=O)Nc1ccc(Br)cc1F	TWEAK Fn14 block 80
O=C(/C=C/Sc1ccccc1)c1ccc(Cl)cc1	TWEAK Fn14 block 78 (no result: LGR2 inh)
CCCOc1ccc(C(=O)C(c2ccccc2)N2CCOCC2)cc1 (stereo not drawn)	none (no result: LGR2 inh)
C[C@H](CO)N1C[C@H](C)[C@H](CN(C)C(=O)NC2CCCCC2)OCCCC[C@H](C)Oc2ccc(NC(=O)NC3CCCCC3)cc2C1=O	none (no result: CF NFkB block, TWEAK Fn14 block, HIF-2a block, hiPSC survival, KKLEB cytotox)
COc1ccc(N/C=C2\CCc3ccccc3C2=O)cc1	TWEAK Fn14 block 87.1, LGR2 inh 80.9
O=C(N/N=C/c1ccc2cccc(OCc3ccccc3)c2n1)c1ccc(Br)cc1	TWEAK Fn14 block 66.2 (no result: LGR2 inh)
CCCCCCCCC(c1nc2ccccc2[nH]1)N1CCN=C1c1cc2ccccc2[nH]1 (stereo not drawn)	LGR2 inh 80
O=C(CSc1nc2ccc(NC(=O)CSc3nnnn3-c3ccccc3)cc2s1)Nc1ccccc1	CF NFkB block 61.2, KKLEB cytotox -65.4
O=C(C1CCCN(c2ncnc3c2nc2n3CCCCC2)C1)N1CCN(c2cccc(Cl)c2)CC1 (stereo not drawn)	none
CCc1ccc(N2CC(C(=O)Nc3ccc4c(c3)OCCO4)CC2=O)cc1 (stereo not drawn)	TWEAK Fn14 block 51
COc1ccc(N/C=C2\CCOC2=O)cc1	none (no result: LGR2 inh)
Cc1ccc(S(=O)(=O)N2[C@@H](c3ccc(C(C)(C)C)cc3)C(C(=O)O)=CC[C@H]2c2cccc(Cl)c2)cc1	TWEAK Fn14 block 50
COc1cccc(C=C2Cc3ccccc3C2=O)c1	none
Cc1cc(O)cc(O)c1-c1onc(C(F)(F)F)c1-c1cscn1	TWEAK Fn14 block 52 (no result: LGR2 inh)
C[C@@H]1CCCCO[C@@H](CN(C)C)[C@H](C)CN([C@H](C)CO)C(=O)c2cc(NC(=O)C3CCCCC3)ccc2O1	none (no result: CF NFkB block, TWEAK Fn14 block, HIF-2a block, hiPSC survival, KKLEB cytotox)
CN(C)C(=O)c1ccc(-c2ccc3c(c2)[C@@H]2[C@@H](CCN2C(=O)C2CCCCC2)[C@@H](CO)N3C)cc1	none (no result: CF NFkB block, TWEAK Fn14 block, HIF-2a block, hiPSC survival, KKLEB cytotox)
N#CC1(C#N)CC(C=O)=C(N)C1(C#N)CC(=O)C12CC3CC(CC(C3)C1)C2 (stereo not drawn)	CF NFkB block 82.4, TWEAK Fn14 block 86.8, KKLEB cytotox -55.4
C[C@@H]1CN([C@@H](C)CO)C(=O)c2cc(NC(=O)CCCCCC(=O)Nc3ccccc3N)ccc2O[C@H]1CN(C)S(=O)(=O)c1ccc(Cl)cc1	none (no result: CF NFkB block, TWEAK Fn14 block, HIF-2a block, hiPSC survival, KKLEB cytotox)
O=C(Nc1ccc(NC(=O)c2ccco2)nc1)c1ccco1	TWEAK Fn14 block 73.6, LGR2 inh 60.4
C[C@@H]1CCCCO[C@@H](CN(C)C(=O)Cc2ccccc2)[C@H](C)CN([C@@H](C)CO)C(=O)c2cc(NS(=O)(=O)c3ccc(Cl)cc3)ccc2O1	none (no result: CF NFkB block, TWEAK Fn14 block, HIF-2a block, hiPSC survival, KKLEB cytotox)
COC(=O)c1ccc(CCc2cc(O)c(Br)cc2O)cc1	TWEAK Fn14 block 92
CC(C)c1ccc(OCCCN2CCC(C(O)(c3ccccc3)c3ccccc3)CC2)cc1	LGR2 inh 103 (no result: CF NFkB block, TWEAK Fn14 block, HIF-2a block, hiPSC survival, KKLEB cytotox)
COc1ccc(-c2ccc3n(c2=O)C[C@H]2[C@H](CO)[C@@H](C(=O)N(C)C)[C@@H]3N2Cc2ccncc2)cc1	none (no result: CF NFkB block, TWEAK Fn14 block, HIF-2a block, hiPSC survival, KKLEB cytotox)
COCCOC(=O)c1[nH]c2c(c1C)C(=O)CC(c1cc(OC)ccc1OC)C2 (stereo not drawn)	none
